Results taken from the supplement of paper PMC10849652.
The full data set covers some 7,900 targets. This sample favours those with a hit. About 0.6% of all pairs of compound and target were hits.

Columns and labels:
Test in all cases: log2 fold change, soluble protein after heating vs DMSO (PISA); higher = thermal stabilisation; K562 cells, 10 uM, 30 min; active = over 0.2 and 3.5 SD of the protein, either way, in both replicates (recomputed)
[1] = compound: CS(=O)(=O)c1ccc(-c2cnc(N)c(C(=O)Nc3ccccc3)n2)cc1
How it was run: (§1)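 K562 cells at 2×10^6 cells/mL were exposed to 10 μM compound for 30 min, then aliquots were heated for 3 min across 48°C-58°C, pooled, and extracted in PBS containing 0.5% NP-40 at 4°C. The supernatant after 21,000xg for 90 min was taken as soluble protein and measured by TMTpro 16plex LC-MS/MS with channel sums equalised. Thermal stability is reported relative to control samples, with values from duplicates. Fold changes are given on a log2 scale.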

[2] = compound: C[C@@H](Oc1cc(-c2cnn(C3CCNCC3)c2)cnc1N)c1c(Cl)ccc(F)c1Cl [crizotinib]
How it was run: as §1

[3] = compound: C[C@@H]1COCCN1C2=NC(=NC(=C2)C3(CC3)S(=O)(=O)C)C4=C5C=CNC5=CC=C4
How it was run: as §1

[4] = compound: C[C@H](C1=CC=C(C=C1)C(=O)NC2=C3C=CNC3=NC=C2)N
How it was run: as §1

[5] = compound: C[C@H](Nc1ncnc2nc[nH]c12)c1cc2cccc(Cl)c2c(=O)n1-c1ccccc1 [duvelisib]
How it was run: as §1

[6] = compound: Cc1cc(Nc2cc(CN3CCOCC3)c3nc(C)c(Cc4ccc(Cl)cc4F)n3n2)n[nH]1 [gandotinib]
How it was run: as §1

[7] = compound: Cc1cc(Nc2cc(N3CCN(C)CC3)nc(Sc3ccc(NC(=O)C4CC4)cc3)n2)n[nH]1 [tozasertib]
How it was run: as §1

[8] = compound: Cc1cc(SCc2sc(-c3ccc(C(F)(F)F)cc3)nc2C)ccc1OCC(=O)O
How it was run: as §1

[9] = compound: Cc1ccc(-n2nc(C(C)(C)C)cc2NC(=O)Nc2ccc(OCCN3CCOCC3)c3ccccc23)cc1 [doramapimod]
How it was run: as §1

[10] = compound: Cc1ccc(C(=O)N(CCCN)[C@@H](c2nc3cc(Cl)ccc3c(=O)n2Cc2ccccc2)C(C)C)cc1 [ispinesib]
How it was run: as §1

Measured: log2 fold change

ACSL5 isoform 3 (UniProt Q9ULC5)
inactive: [1] -0.014 | [2] -0.146 | [3] 0.11 | [4] 0.009 | [5] -0.024 | [6] 0.021 | [7] -0.076 | [8] -0.033 | [9] 0.059 | [10] -0.316

ADD3 (UniProt Q9UEY8)
Chain of UniProt Q9UEY8 (Q9UEY8 whole entry, looked up): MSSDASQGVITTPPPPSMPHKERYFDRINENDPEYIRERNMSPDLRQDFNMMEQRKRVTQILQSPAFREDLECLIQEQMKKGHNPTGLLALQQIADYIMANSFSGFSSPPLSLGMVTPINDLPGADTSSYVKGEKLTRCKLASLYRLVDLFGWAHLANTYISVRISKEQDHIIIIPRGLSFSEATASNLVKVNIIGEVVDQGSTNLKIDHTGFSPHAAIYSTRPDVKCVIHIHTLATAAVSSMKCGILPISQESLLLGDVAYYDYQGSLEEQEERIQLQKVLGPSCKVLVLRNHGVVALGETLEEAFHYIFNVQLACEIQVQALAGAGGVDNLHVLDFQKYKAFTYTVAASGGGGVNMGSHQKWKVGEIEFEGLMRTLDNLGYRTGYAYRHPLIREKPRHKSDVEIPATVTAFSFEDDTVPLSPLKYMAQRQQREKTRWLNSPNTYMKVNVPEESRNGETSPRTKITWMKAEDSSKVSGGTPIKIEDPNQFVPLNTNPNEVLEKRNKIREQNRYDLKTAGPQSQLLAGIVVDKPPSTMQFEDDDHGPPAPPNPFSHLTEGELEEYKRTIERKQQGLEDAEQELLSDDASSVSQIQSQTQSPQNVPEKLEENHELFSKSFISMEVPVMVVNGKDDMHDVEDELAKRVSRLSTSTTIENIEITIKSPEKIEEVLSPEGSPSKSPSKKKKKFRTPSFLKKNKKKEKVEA
inactive: [1] 0 | [2] 0.023 | [3] 0.018 | [4] -0.079 | [5] 0.023 | [6] -0.029 | [7] -0.053 | [8] -0.059 | [9] 0.016 | [10] 0.061

ATP13A3 (UniProt Q9H7F0)
inactive: [1] 0.076 | [2] -0.251 | [3] -0.037 | [4] 0.056 | [5] 0.09 | [6] 0 | [7] -0.118 | [8] -0.043 | [9] 0.045 | [10] -0.251

AUP1 (UniProt Q9Y679)
Chain of UniProt Q9Y679 (Q9Y679 whole entry, looked up): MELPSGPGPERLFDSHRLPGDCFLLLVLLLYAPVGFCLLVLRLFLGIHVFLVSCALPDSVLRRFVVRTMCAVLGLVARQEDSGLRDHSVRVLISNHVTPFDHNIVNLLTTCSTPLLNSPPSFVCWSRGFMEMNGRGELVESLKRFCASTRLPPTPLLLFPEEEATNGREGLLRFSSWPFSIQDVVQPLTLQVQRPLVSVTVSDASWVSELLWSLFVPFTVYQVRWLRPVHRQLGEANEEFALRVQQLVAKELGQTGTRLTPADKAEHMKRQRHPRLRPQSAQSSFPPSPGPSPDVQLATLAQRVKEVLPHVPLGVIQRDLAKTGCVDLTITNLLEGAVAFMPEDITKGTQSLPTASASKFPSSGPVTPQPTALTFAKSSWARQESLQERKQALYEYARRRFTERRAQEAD
inactive: [1] -0.032 | [2] -0.123 | [3] 0.071 | [4] -0.015 | [5] -0.05 | [6] -0.181 | [7] -0.012 | [8] 0.06 | [9] -0.033
active: [10] -0.41

ARFGAP2 (UniProt Q8N6H7)
inactive: [1] -0.04 | [2] 0.042 | [3] 0.062 | [4] 0.007 | [5] 0.033 | [6] -0.101 | [7] 0.026 | [8] 0.066 | [9] -0.009 | [10] 0.039

ATIC (UniProt P31939)
inactive: [1] 0.108 | [2] 0.092 | [3] 0.101 | [4] -0.083 | [5] 0.023 | [6] 0.066 | [7] 0.018 | [8] -0.015 | [9] -0.029 | [10] 0.096

AKR1C3 (UniProt P42330)
Chain of UniProt P42330 (P42330 whole entry, looked up): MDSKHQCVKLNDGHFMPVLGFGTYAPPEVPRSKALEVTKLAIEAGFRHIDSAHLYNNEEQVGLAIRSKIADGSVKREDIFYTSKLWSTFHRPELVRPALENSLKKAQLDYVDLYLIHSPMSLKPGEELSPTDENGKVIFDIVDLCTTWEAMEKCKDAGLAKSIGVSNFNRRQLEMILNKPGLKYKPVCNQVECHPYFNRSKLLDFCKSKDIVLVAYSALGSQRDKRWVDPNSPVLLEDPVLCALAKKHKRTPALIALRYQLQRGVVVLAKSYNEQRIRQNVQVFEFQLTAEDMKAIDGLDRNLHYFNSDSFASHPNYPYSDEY
inactive: [1] -0.101 | [2] 0.028 | [3] -0.009 | [4] -0.035 | [5] 0.23 | [6] 0.005 | [7] -0.059 | [8] 0.078 | [9] -0.012 | [10] 0.371

ARFIP1 (UniProt P53367)
inactive: [1] 0.833 | [2] -0.309 | [3] 0.026 | [4] -0.061 | [5] 0.161 | [6] -0.223 | [7] -0.065 | [8] 0.014 | [9] 0 | [10] -0.232

ACADVL isoform 3 (UniProt P49748)
inactive: [1] 0.042 | [2] 0.021 | [3] 0.078 | [4] -0.058 | [5] 0.081 | [6] -0.01 | [7] 0.003 | [8] -0.005 | [9] -0.065 | [10] -0.01

APPL1 (UniProt Q9UKG1)
inactive: [1] -0.019 | [2] -0.015 | [3] -0.078 | [4] 0.034 | [5] 0.077 | [6] 0.123 | [7] -0.028 | [8] -0.003 | [9] 0.032 | [10] -0.098

AFDN isoform 5 (UniProt P55196)
inactive: [1] 0.027 | [2] -0.154 | [3] 0.04 | [4] -0.094 | [5] -0.016 | [6] -0.159 | [7] -0.029 | [8] 0.063 | [9] 0.009 | [10] -0.002

BRIP1 (UniProt Q9BX63)
Chain of UniProt Q9BX63 (Q9BX63 whole entry, looked up): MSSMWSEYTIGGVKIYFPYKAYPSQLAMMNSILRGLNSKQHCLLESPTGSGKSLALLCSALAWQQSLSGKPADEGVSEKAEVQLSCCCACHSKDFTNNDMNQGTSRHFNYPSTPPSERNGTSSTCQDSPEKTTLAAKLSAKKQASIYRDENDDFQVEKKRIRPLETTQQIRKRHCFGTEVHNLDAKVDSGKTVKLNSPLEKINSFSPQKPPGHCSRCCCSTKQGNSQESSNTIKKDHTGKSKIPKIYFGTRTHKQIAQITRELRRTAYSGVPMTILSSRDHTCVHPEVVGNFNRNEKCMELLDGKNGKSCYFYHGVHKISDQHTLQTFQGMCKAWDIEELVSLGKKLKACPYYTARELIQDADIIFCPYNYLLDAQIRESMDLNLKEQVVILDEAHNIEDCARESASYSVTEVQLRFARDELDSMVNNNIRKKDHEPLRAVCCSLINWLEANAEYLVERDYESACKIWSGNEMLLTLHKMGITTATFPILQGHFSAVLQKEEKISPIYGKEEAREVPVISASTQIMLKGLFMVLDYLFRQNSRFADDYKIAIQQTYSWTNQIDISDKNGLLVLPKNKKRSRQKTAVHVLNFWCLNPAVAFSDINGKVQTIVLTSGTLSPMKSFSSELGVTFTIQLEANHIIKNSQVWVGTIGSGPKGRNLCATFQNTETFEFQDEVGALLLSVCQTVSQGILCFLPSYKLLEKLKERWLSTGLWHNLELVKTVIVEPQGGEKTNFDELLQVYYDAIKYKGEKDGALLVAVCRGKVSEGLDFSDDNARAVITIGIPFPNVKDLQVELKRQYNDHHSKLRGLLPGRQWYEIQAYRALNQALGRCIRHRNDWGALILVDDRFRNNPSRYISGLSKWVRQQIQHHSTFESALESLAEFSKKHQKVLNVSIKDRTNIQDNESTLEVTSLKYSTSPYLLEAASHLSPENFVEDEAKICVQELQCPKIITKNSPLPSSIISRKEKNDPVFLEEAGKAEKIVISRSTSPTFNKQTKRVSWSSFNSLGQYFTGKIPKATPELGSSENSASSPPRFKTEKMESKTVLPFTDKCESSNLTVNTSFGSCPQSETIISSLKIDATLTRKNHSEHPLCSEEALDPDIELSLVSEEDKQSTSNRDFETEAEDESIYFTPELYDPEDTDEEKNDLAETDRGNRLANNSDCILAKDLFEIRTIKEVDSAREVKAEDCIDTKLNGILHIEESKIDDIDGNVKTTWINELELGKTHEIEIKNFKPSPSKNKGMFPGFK
inactive: [1] 0.13 | [2] 0.019 | [3] 0.151 | [4] -0.005 | [5] 0.042 | [6] -0.035 | [7] 0.183 | [8] 0.009 | [9] -0.088 | [10] 0.018

BCCIP (UniProt Q9P287)
inactive: [1] -0.015 | [2] -0.02 | [3] -0.044 | [4] 0.074 | [5] -0.03 | [6] -0.093 | [7] -0.005 | [8] 0.037 | [9] 0.01 | [10] 0.001

AP2A1 (UniProt O95782)
Chain of UniProt O95782 (O95782 whole entry, looked up): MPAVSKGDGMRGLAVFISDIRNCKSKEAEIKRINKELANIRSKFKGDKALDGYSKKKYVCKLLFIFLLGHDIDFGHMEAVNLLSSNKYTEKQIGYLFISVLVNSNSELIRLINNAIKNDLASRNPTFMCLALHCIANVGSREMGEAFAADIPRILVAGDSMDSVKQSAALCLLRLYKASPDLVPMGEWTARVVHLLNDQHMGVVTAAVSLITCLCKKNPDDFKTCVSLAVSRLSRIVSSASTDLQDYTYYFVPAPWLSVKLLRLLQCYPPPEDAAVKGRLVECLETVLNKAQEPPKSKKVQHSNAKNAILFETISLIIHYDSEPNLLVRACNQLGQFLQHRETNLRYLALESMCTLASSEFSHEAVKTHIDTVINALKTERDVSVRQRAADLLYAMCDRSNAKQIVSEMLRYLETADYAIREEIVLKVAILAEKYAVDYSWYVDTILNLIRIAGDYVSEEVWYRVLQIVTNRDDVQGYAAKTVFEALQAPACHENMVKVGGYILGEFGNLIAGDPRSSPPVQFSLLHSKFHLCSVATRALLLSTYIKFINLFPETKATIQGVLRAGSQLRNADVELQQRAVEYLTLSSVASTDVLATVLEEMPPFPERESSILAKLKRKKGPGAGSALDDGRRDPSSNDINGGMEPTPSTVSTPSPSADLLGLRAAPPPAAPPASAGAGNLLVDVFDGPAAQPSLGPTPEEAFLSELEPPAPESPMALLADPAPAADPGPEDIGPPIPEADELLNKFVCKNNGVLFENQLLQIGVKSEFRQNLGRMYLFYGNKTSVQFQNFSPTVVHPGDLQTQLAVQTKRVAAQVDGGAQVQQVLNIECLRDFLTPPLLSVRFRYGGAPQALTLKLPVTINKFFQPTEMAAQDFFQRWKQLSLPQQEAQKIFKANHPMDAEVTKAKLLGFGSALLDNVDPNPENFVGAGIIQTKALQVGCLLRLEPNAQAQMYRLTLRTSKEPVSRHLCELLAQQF
active: [4] -0.237
inactive: [1] -0.011 | [2] -0.127 | [3] -0.006 | [5] -0.015 | [6] 0.01 | [7] -0.126 | [8] 0.02 | [9] 0.039 | [10] 0.081

ACP1 isoform 2 (UniProt P24666)
Chain of UniProt P24666 (P24666 whole entry, looked up): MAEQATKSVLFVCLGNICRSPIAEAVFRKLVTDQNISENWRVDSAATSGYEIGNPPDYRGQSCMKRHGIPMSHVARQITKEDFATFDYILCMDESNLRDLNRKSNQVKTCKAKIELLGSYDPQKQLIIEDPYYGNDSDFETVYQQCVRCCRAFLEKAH
inactive: [1] 0.008 | [2] -0.079 | [3] 0.016 | [4] 0.15 | [5] 0.004 | [6] -0.137 | [7] -0.09 | [8] 0.12 | [9] 0.033 | [10] -0.041

ATG9A (UniProt Q7Z3C6)
Chain of UniProt Q7Z3C6 (Q7Z3C6 whole entry, looked up): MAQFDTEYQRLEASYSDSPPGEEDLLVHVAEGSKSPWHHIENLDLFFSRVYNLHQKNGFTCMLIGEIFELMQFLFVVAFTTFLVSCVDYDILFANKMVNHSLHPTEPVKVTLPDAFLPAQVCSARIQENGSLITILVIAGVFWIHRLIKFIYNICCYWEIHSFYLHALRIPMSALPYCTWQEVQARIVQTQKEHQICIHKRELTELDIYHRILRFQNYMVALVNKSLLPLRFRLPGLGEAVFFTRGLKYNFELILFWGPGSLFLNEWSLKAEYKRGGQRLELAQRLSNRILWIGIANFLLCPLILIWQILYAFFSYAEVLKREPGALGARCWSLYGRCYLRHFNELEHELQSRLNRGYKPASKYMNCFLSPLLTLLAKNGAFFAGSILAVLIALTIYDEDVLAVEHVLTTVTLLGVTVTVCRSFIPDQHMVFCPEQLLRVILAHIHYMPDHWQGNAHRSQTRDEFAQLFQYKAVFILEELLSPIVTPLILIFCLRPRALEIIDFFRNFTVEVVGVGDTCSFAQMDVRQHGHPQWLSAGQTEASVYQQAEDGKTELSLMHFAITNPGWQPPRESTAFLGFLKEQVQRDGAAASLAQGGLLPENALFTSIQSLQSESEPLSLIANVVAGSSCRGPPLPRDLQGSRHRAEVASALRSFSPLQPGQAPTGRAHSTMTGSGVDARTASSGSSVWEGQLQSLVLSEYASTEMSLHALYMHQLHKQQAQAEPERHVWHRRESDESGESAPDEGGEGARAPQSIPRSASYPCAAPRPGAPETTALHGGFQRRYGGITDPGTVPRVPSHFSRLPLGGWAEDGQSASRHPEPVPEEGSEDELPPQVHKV
active: [10] -0.239
inactive: [1] 0.074 | [2] -0.11 | [3] 0.036 | [4] 0.036 | [5] 0.042 | [6] -0.062 | [7] 0.012 | [8] 0.069 | [9] -0.016

B4GALNT1 (UniProt Q00973)
inactive: [1] 0.198 | [2] 0.014 | [3] -0.003 | [4] -0.019 | [5] 0.06 | [6] -0.077 | [7] -0.003 | [8] 0.12 | [9] 0.065 | [10] -0.077

BAIAP2 (UniProt Q9UQB8)
inactive: [1] 0.023 | [2] -0.115 | [3] 0 | [4] -0.039 | [5] 0.014 | [6] -0.053 | [7] -0.061 | [8] 0.08 | [9] 0.086 | [10] -0.057

BLVRB (UniProt P30043)
inactive: [1] 0.04 | [2] -0.006 | [3] 0.036 | [4] -0.081 | [5] 0.016 | [6] -0.085 | [7] -0.011 | [8] 0.002 | [9] -0.027 | [10] -0.012

ABCC5 (UniProt O15440)
inactive: [1] 0.045 | [2] -0.011 | [3] 0.031 | [4] 0.088 | [5] 0.037 | [6] -0.05 | [7] -0.023 | [8] -0.011 | [9] -0.023 | [10] -0.071

ACP1 (UniProt P24666)
inactive: [1] 0.077 | [2] -0.063 | [3] -0.033 | [4] 0.165 | [5] 0.021 | [6] -0.083 | [7] 0.108 | [8] 0.324 | [9] 0.141

BST2 (UniProt Q10589)
Chain of UniProt Q10589 (Q10589 whole entry, looked up): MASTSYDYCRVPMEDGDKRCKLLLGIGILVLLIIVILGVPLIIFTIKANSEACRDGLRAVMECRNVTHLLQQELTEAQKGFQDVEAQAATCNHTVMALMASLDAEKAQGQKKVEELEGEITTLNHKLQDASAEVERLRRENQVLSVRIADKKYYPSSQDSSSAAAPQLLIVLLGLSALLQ
inactive: [1] -0.023 | [2] 0.066 | [3] 0.006 | [4] -0.055 | [5] -0.004 | [6] -0.016 | [7] -0.009 | [8] -0.074 | [9] 0.023 | [10] -0.078

ATP1A4 (UniProt Q13733)
inactive: [1] -0.013 | [2] 0.091 | [3] -0.067 | [4] -0.066 | [5] 0.174 | [6] -0.026 | [7] -0.053 | [8] 0.038 | [9] -0.086 | [10] 0.032

ADAM15 (UniProt Q13444)
inactive: [1] 0 | [2] 0.097 | [3] 0.015 | [4] -0.047 | [5] 0.119 | [6] -0.047 | [7] -0.067 | [8] -0.047 | [9] 0.033 | [10] -0.119

ATAD1 (UniProt Q8NBU5)
inactive: [1] 0.004 | [2] 0.021 | [3] -0.013 | [4] 0.074 | [5] -0.032 | [6] 0.144 | [7] -0.013 | [8] 0.113 | [9] -0.003 | [10] -0.063

AGO1 (UniProt Q9UL18)
inactive: [1] -0.071 | [2] -0.064 | [3] -0.007 | [4] 0.006 | [5] -0.116 | [6] 0.094 | [7] -0.153 | [8] 0.002 | [9] -0.066 | [10] 0.125

ATAD3A isoform 2 (UniProt Q9NVI7)
inactive: [1] 0.003 | [2] -0.191 | [3] -0.052 | [4] 0.101 | [5] -0.083 | [6] 0.032 | [7] 0.005 | [8] 0.075 | [9] 0.057
active: [10] -0.348

ARL2BP (UniProt Q9Y2Y0)
Chain of UniProt Q9Y2Y0 (Q9Y2Y0 whole entry, looked up): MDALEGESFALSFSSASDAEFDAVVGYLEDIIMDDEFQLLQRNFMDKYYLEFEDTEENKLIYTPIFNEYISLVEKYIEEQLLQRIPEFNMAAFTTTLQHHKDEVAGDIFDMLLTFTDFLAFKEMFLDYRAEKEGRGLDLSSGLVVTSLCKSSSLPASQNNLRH
inactive: [1] 0.077 | [2] -0.128 | [3] -0.017 | [4] -0.038 | [5] -0.004 | [6] -0.166 | [7] 0.006 | [8] 0.044 | [9] 0.101 | [10] -0.042

ATP1A1 (UniProt P05023)
inactive: [1] 0.032 | [2] 0.165 | [3] 0.028 | [4] -0.117 | [5] 0.029 | [6] -0.049 | [7] -0.061 | [8] -0.035 | [9] -0.047 | [10] 0.106

AKR1C2 (UniProt P52895)
inactive: [1] 0.005 | [2] -0.029 | [3] -0.159 | [4] 0.219 | [5] -0.076 | [6] 0.089 | [7] -0.045 | [8] 0.098 | [9] -0.036 | [10] 0.077
